The full list was thinned out, with the strongest signals kept by preference.
Assays:
Assay in all cases: glycan array binding signal (z-score within array); higher = stronger binding
Settings in all cases: glycan notation: IUPAC condensed, linker removed
[1] = target: Fuc(a1-2)Gal(b1-3)GalNAc(a1-3)[Fuc(a1-2)]Gal(b1-4)Glc
Outline: (§1)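 Glycan array data came from 3228 arrays in the Consortium for Functional Glycomics database, and only arrays with an available protein sequence were kept. Glycan names were put into IUPAC-condensed notation, and columns mapping to the same glycan were averaged. The binding signal is a within-array Z-score, averaged across arrays of one protein sequence run at different concentrations or buffers and across linkers. A negative Z-score can be read as non-binding.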

[2] = target: Fuc(a1-2)Gal(b1-3)[Fuc(a1-4)]GlcNAc
Outline: as §1

[3] = target: Fuc(a1-2)Gal(b1-4)Glc6S
Outline: as §1

[4] = target: Fuc(a1-2)Gal(b1-4)GlcNAc(b1-2)Man(a1-3)[Fuc(a1-2)Gal(b1-4)GlcNAc(b1-2)Man(a1-6)]Man(b1-4)GlcNAc(b1-4)[Fuc(a1-6)]GlcNAc
Outline: as §1

[5] = target: Fuc(a1-2)Gal(b1-4)GlcNAc(b1-6)GalNAc
Outline: as §1

[6] = target: Fuc(a1-2)Gal(b1-4)[Fuc(a1-3)]GlcNAc
Outline: as §1

[7] = target: Fuc(a1-2)Gal6S(b1-3)GlcNAc6S
Outline: as §1

[8] = target: Fuc(a1-2)Gal6S(b1-4)Glc
Outline: as §1

[9] = target: Fuc(a1-2)[Gal(a1-3)]Gal(b1-3)GalNAc
Outline: as §1

[10] = target: Fuc(a1-2)[Gal(a1-3)]Gal(b1-3)GlcNAc(b1-2)Man(a1-3)[Fuc(a1-2)[Gal(a1-3)]Gal(b1-3)GlcNAc(b1-2)Man(a1-6)]Man(b1-4)GlcNAc(b1-4)GlcNAc
Outline: as §1

[11] = target: Fuc(a1-2)[Gal(a1-3)]Gal(b1-3)GlcNAc(b1-2)Man(a1-3)[Fuc(a1-2)[Gal(a1-3)]Gal(b1-3)GlcNAc(b1-2)Man(a1-6)]Man(b1-4)GlcNAc(b1-4)[Fuc(a1-6)]GlcNAc
Outline: as §1

[12] = target: Fuc(a1-2)[Gal(a1-3)]Gal(b1-4)GlcNAc(b1-2)Man
Outline: as §1

[13] = target: Fuc(a1-3)[Gal(b1-4)]GlcNAc(b1-2)Man(a1-3)[Fuc(a1-3)[Gal(b1-4)]GlcNAc(b1-2)Man(a1-6)]Man(b1-4)GlcNAc(b1-4)GlcNAc
Outline: as §1

[14] = target: Fuc(a1-3)[Gal(b1-4)]GlcNAc(b1-3)Gal(b1-4)[Fuc(a1-3)]GlcNAc(b1-3)Gal(b1-4)[Fuc(a1-3)]GlcNAc
Outline: as §1

[15] = target: Fuc(a1-3)[Gal3S(b1-4)]Glc
Outline: as §1

[16] = target: Gal(a1-3)Gal(b1-3)[Fuc(a1-4)]GlcNAc(b1-2)Man(a1-3)[Gal(a1-3)Gal(b1-3)[Fuc(a1-4)]GlcNAc(b1-2)Man(a1-6)]Man(b1-4)GlcNAc(b1-4)GlcNAc
Outline: as §1

[17] = target: Gal(a1-3)Gal(b1-4)GlcNAc(b1-2)Man
Outline: as §1

[18] = target: Gal(a1-3)Gal(b1-4)GlcNAc(b1-6)GalNAc
Outline: as §1

[19] = target: Gal(b1-3)GlcNAc(a1-6)Gal(b1-4)GlcNAc
Outline: as §1

[20] = target: Gal(b1-3)GlcNAc(b1-2)[Gal(b1-3)GlcNAc(b1-6)]Man(a1-6)[Gal(b1-3)GlcNAc(b1-2)Man(a1-3)]Man(b1-4)GlcNAc(b1-4)GlcNAc
Outline: as §1

[21] = target: Gal(b1-3)GlcNAc(b1-3)Gal(b1-4)GlcNAc(b1-2)[Gal(b1-3)GlcNAc(b1-3)Gal(b1-4)GlcNAc(b1-6)]Man(a1-6)[Gal(b1-3)GlcNAc(b1-3)Gal(b1-4)GlcNAc(b1-2)Man(a1-3)]Man(b1-4)GlcNAc(b1-4)[Fuc(a1-6)]GlcNAc
Outline: as §1

[22] = target: Gal(b1-3)GlcNAc(b1-3)Gal(b1-4)GlcNAc(b1-3)Gal(b1-4)GlcNAc(b1-2)[Gal(b1-3)GlcNAc(b1-3)Gal(b1-4)GlcNAc(b1-3)Gal(b1-4)GlcNAc(b1-6)]Man(a1-6)[Gal(b1-3)GlcNAc(b1-3)Gal(b1-4)GlcNAc(b1-3)Gal(b1-4)GlcNAc(b1-2)Man(a1-3)]Man(b1-4)GlcNAc(b1-4)[Fuc(a1-6)]GlcNAc
Outline: as §1

[23] = target: Gal(b1-3)[Neu5Ac(a2-6)]GlcNAc(b1-4)Gal(b1-4)Glc
Outline: as §1

[24] = target: Gal(b1-4)Gal
Outline: as §1

[25] = target: Gal(b1-4)GalNAc(a1-3)[Fuc(a1-2)]Gal(b1-4)GlcNAc
Outline: as §1

[26] = target: Gal(b1-4)GlcNAc(b1-2)Man(a1-3)[Man(a1-6)]Man(b1-4)GlcNAc(b1-4)GlcNAc
Outline: as §1

[27] = target: Gal(b1-4)GlcNAc(b1-2)[Gal(b1-4)GlcNAc(b1-4)]Man(a1-3)[Gal(b1-4)GlcNAc(b1-2)Man(a1-6)]Man(b1-4)GlcNAc(b1-4)GlcNAc
Outline: as §1

[28] = target: Gal(b1-4)GlcNAc(b1-2)[Gal(b1-4)GlcNAc(b1-4)]Man(a1-3)[GlcNAc(b1-4)][Gal(b1-4)GlcNAc(b1-2)[Gal(b1-4)GlcNAc(b1-6)]Man(a1-6)]Man(b1-4)GlcNAc(b1-4)GlcNAc
Outline: as §1

[29] = target: Gal(b1-4)GlcNAc(b1-2)[Gal(b1-4)GlcNAc(b1-6)]Man(a1-6)[Gal(b1-4)GlcNAc(b1-2)Man(a1-3)]Man(b1-4)GlcNAc(b1-4)GlcNAc
Outline: as §1

[30] = target: Gal(b1-4)GlcNAc(b1-3)Gal(b1-4)GlcNAc(b1-2)[Gal(b1-4)GlcNAc(b1-3)Gal(b1-4)GlcNAc(b1-6)]Man(a1-6)[Gal(b1-4)GlcNAc(b1-3)Gal(b1-4)GlcNAc(b1-2)Man(a1-3)]Man(b1-4)GlcNAc(b1-4)GlcNAc
Outline: as §1

B1: Mermaid1 (Stilbonema majum) (protein)
chain: MGSSHHHHHHSSGLVPRGSHMAASGWLRSPQGTVVKLYRRSLSWSKADEFCKDVDGRLVVDRTADMHLFLIKNVLKEKKSRVWVGLRRTAPHSRTWIWSDGTRQNEDDLDANLWLRDEPNDAAGEEECALFMYSPWEKAWGLNDYLCRGGCRSYQFICEKWIR
glycan array binding signal (z-score) [1]: -0.132 | glycan array binding signal (z-score) [2]: -0.578 | glycan array binding signal (z-score) [3]: 2.97 | glycan array binding signal (z-score) [4]: 3.06 | glycan array binding signal (z-score) [5]: -0.219 | glycan array binding signal (z-score) [6]: 0 | glycan array binding signal (z-score) [7]: 1.58 | glycan array binding signal (z-score) [8]: -0.65 | glycan array binding signal (z-score) [9]: 3.08 | glycan array binding signal (z-score) [10]: -0.403 | glycan array binding signal (z-score) [11]: -0.259 | glycan array binding signal (z-score) [12]: -0.732 | glycan array binding signal (z-score) [13]: -0.717 | glycan array binding signal (z-score) [14]: -0.381 | glycan array binding signal (z-score) [15]: 0.419 | glycan array binding signal (z-score) [16]: 2.49 | glycan array binding signal (z-score) [17]: -0.331 | glycan array binding signal (z-score) [18]: -0.176 | glycan array binding signal (z-score) [19]: 0.067 | glycan array binding signal (z-score) [20]: -0.787 | glycan array binding signal (z-score) [21]: 4.98 | glycan array binding signal (z-score) [22]: 6.8 | glycan array binding signal (z-score) [23]: -0.953 | glycan array binding signal (z-score) [24]: 3.2 | glycan array binding signal (z-score) [25]: 1.62 | glycan array binding signal (z-score) [26]: 2.41 | glycan array binding signal (z-score) [27]: 0.823 | glycan array binding signal (z-score) [28]: -1.01 | glycan array binding signal (z-score) [29]: -0.567 | glycan array binding signal (z-score) [30]: 4.04

Reference: the supplement of paper PMC8728848
